Results from PubChem BioAssay (NCI).
This is part of a sample that, as a whole, favours compounds with a hit. Of some 83,000 tested, about 20% had one in any assay.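 Values shown are percent growth following 48 h exposure of cells in 96-well plates to a single concentration of compound; below 10 was considered active.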 Active and inactive are the calls of the source.

What was measured:
Assay in all cases: NCI-60 one-dose screen, 48 h (100 = growth as untreated, 0 = no growth, -100 = all killed)
Conditions in all cases: 10 µM unless noted
[1] = system: DU-145 prostate
[2] = system: K-562 leukemia
[3] = system: MALME-3M melanoma
[4] = system: MDA-MB-231 breast
[5] = system: RXF 393 renal
[6] = system: SF-268 CNS
[7] = system: SF-295 CNS
[8] = system: SF-539 CNS
[9] = system: UACC-257 melanoma
[10] = system: HCT-15 colon
[11] = system: HT29 colon
[12] = system: SNB-75 CNS
[13] = system: SNB-19 CNS
[14] = system: U251 CNS
[15] = system: PC-3 prostate
[16] = system: SK-MEL-5 melanoma
[17] = system: UACC-62 melanoma
[18] = system: LOX IMVI melanoma
[19] = system: SK-MEL-28 melanoma
[20] = system: M14 melanoma

Measured: growth

O=C1C(=O)c2ccccc2C(O)=C1CCCc1ccc(C2CCCC2)cc1
active: [18] 1.77%
inactive: [1] 40.5% | [2] 19.2% | [3] 84% | [4] 56.5% | [5] 57.9% | [6] 47.6% | [7] 27.3% | [8] 22.9% | [9] 40.7% | [10] 19.6% | [11] 34.7% | [12] 39.9% | [13] 40.9% | [14] 29.2% | [15] 35.6% | [16] 15.6% | [17] 40.7% | [19] 53.1%

CCOC(=O)C1=C(C(F)(F)F)NC(=S)NC1CN1C(=O)c2ccccc2C1=O (stereo unspecified)
inactive: [1] 115% | [2] 101% | [3] 92.9% | [4] 90.2% | [5] 113% | [6] 101% | [7] 93% | [8] 104% | [9] 110% | [10] 109% | [11] 108% | [12] 104% | [13] 112% | [14] 102% | [15] 90.5% | [16] 103% | [17] 101% | [18] 105% | [19] 108%

COC1=CC(c2ccc[nH]2)=N/C1=C\c1[nH]c(C)c(C(=O)CCCCC(=O)NC(C)(C)C)c1C
active: [4] -19.2% | [5] -47.1% | [10] -31.8% | [11] 3.41% | [15] -31.3% | [18] -34.4%
inactive: [1] 51.5% | [2] 53.5% | [3] 48.7% | [6] 60.2% | [7] 24% | [8] 63.1% | [9] 75.7% | [12] 41.5% | [13] 70.1% | [14] 22% | [16] 50.8% | [17] 69.1%

COc1ccc(-c2nc(N)n(C(=S)Nc3ccccc3)n2)cc1
inactive: [1] 108% | [2] 95% | [3] 89.5% | [4] 93.9% | [5] 103% | [6] 96.3% | [7] 91.2% | [8] 97.1% | [9] 105% | [10] 102% | [11] 99.4% | [12] 70% | [13] 99.5% | [14] 103% | [15] 92.3% | [16] 94% | [17] 98% | [18] 94.3% | [19] 116%

CCCCN(CCCC)CCCNc1c2c(nc3ccc(Cl)cc13)CCCC2
inactive: [1] 107% | [2] 72.8% | [3] 126% | [4] 70.5% | [5] 109% | [6] 92.3% | [7] 90.1% | [8] 100% | [9] 105% | [10] 74.2% | [11] 45.7% | [12] 88.4% | [13] 102% | [14] 101% | [15] 95.5% | [16] 106% | [17] 108% | [18] 90.4% | [19] 108%

COc1ccc(C(=O)N2N=C(c3ccc(Br)cc3)CC2c2cn(-c3ccccc3)nc2-c2ccccc2)cc1 (stereo unspecified)
inactive: [1] 47.2% | [2] 43.4% | [3] 73.1% | [4] 61.3% | [5] 82.4% | [6] 71.9% | [7] 70.9% | [8] 92.4% | [9] 79.6% | [20] 39.1% | [12] 70.4% | [13] 65.3% | [15] 36.1% | [16] 92.3% | [17] 74.7% | [18] 44.5% | [19] 61.2%
active: [14] 6.67%

Cc1cc2c(-c3nc4ccccc4n3C)c(O)c(O)cc2c(O)c1-c1c(C)cc2c(-c3nc4ccccc4n3C)c(O)c(O)cc2c1O
inactive: [1] 43.5% | [2] 37.5% | [3] 86.1% | [4] 57.3% | [5] 62.7% | [6] 38.5% | [7] 26% | [8] 22.1% | [9] 82.9% | [10] 78.9% | [11] 25.2% | [12] 69% | [13] 15.4% | [14] 13.5% | [15] 27.3% | [16] 91.3% | [17] 28.9% | [18] 30.4% | [19] 58.1%

O=C1NCCN1/N=C/c1c(Cl)nc2n1CCS2
inactive: [1] 85.8% | [2] 87.3% | [3] 91.7% | [4] 130% | [5] 150% | [6] 113% | [7] 111% | [8] 94.9% | [9] 105% | [10] 101% | [11] 108% | [12] 101% | [13] 108% | [14] 86.1% | [15] 76.3% | [16] 132% | [17] 135% | [18] 101% | [19] 107%

COc1ccc(-c2cc(C#N)c(NNC(C)=O)[nH]2)cc1
inactive: [1] 123% | [2] 47.5% | [3] 106% | [4] 106% | [5] 118% | [6] 122% | [7] 101% | [8] 112% | [9] 108% | [10] 117% | [11] 105% | [12] 119% | [13] 125% | [14] 102% | [15] 115% | [16] 105% | [17] 103% | [18] 103% | [19] 115%

Nc1cc(N)c2nc(-c3ccccc3)c(NCCc3ccc(Cl)c(Cl)c3)nc2c1
active: [1] -98.6% | [2] -16.9% | [3] -93.3% | [4] -71.1% | [5] -94.3% | [6] 0.859% | [7] -74.2% | [8] -96.7% | [9] 5.16% | [10] -87.7% | [11] -36.3% | [12] -33.7% | [13] -69.4% | [14] -100% | [15] -90.5% | [16] -99.1% | [17] -91.7% | [18] -91.5% | [19] -79.3%

COc1cc(OC)c2c(=O)cc(-c3ccccc3)oc2c1
inactive: [1] 111% | [2] 98.4% | [3] 97.2% | [4] 97% | [5] 99.8% | [6] 104% | [7] 93.8% | [8] 108% | [9] 97.8% | [10] 105% | [11] 97.1% | [12] 91.8% | [13] 94.3% | [14] 92.2% | [15] 81.1% | [16] 95.9% | [17] 77.7% | [18] 97.5% | [19] 106%

COC(=O)C(Cc1cnc[nH]1)N1CC(=O)N2[C@@H](c3ccccc3)SC[C@H]2C1=O (stereo partly specified)
inactive: [1] 117% | [2] 106% | [3] 108% | [4] 116% | [5] 193% | [6] 104% | [7] 93.5% | [8] 105% | [9] 96.7% | [10] 107% | [11] 104% | [12] 120% | [13] 106% | [14] 95.2% | [15] 97.4% | [16] 131% | [17] 106% | [18] 97.7% | [19] 117%

COC1(OC)N=C(N)C2(C#N)C3(C(=O)Nc4ccccc43)C12C#N (stereo unspecified)
active: [3] -3.2%
inactive: [1] 68.2% | [2] 85.3% | [4] 73.6% | [5] 61% | [6] 105% | [7] 96.4% | [8] 61.2% | [9] 100% | [10] 83.8% | [11] 98.9% | [12] 66.5% | [13] 108% | [14] 67.9% | [15] 87% | [16] 81.8% | [17] 47% | [18] 50.3% | [19] 103%

COc1cc(/C=C/C(=O)c2ccc(F)cc2)ccc1OCCCCOc1cc2c(cc1OC)C(=O)N1CCCC1C=N2 (stereo unspecified)
active: [1] -72.1% | [2] -23.9% | [3] -6.3% | [4] -15% | [5] -71.6% | [6] -12.4% | [7] -29.1% | [8] -61.9% | [9] 2.17% | [10] -46.3% | [11] -49.3% | [12] -8.01% | [13] -35.3% | [14] -100% | [15] -38.3% | [16] -99.7% | [17] -86% | [18] -84.6% | [19] -42.1%

COc1cc(NC(C)CCCN)c2nc(C)ccc2c1OC (stereo unspecified)
inactive: [1] 87.2% | [2] 78.9% | [3] 69.9% | [4] 75.6% | [5] 186% | [6] 109% | [7] 118% | [8] 93.6% | [9] 124% | [10] 106% | [11] 93.2% | [12] 98.7% | [13] 107% | [14] 94.7% | [15] 85.9% | [16] 101% | [17] 108% | [18] 106% | [19] 101%

CCOC(=O)C1=C(c2ccccc2)NC(=O)NC1CN1C(=O)c2ccccc2C1=O (stereo unspecified)
inactive: [1] 105% | [2] 50.6% | [3] 71.2% | [4] 108% | [5] 116% | [6] 93.7% | [7] 115% | [8] 106% | [9] 112% | [10] 115% | [11] 110% | [12] 98.8% | [13] 107% | [14] 102% | [15] 100% | [16] 104% | [17] 98.5% | [18] 110% | [19] 105%

COc1cc2c(/C=C3\C(=O)Nc4ccc(Br)cc43)c(Cl)n(C)c2cc1C
inactive: [1] 17.5% | [3] 21.9% | [6] 29.6% | [9] 28.8% | [12] 31.6% | [13] 24% | [14] 10.2% | [15] 11.8% | [17] 29.7% | [19] 55.6%
active: [2] 6.73% | [4] 7.42% | [5] -23.9% | [7] 9.82% | [8] 7.51% | [10] 6.8% | [11] 7.9% | [16] -3% | [18] 9.9%
